# An excerpt weighted towards active compounds, which were near 7.5% of everything screened.
# FLuc modulator: inhibits or activates purified firefly luciferase, miR-21 counter-screen; P08659; purified FLuc, Km substrates, luminescence inhibition; 6.9% of 360,000 active; AID 588342; Potency, µM (doses to about 57.5 µM), for the others: at the highest dose activity change, negative = inhibition, actives largely listed as inhibitors;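 further: plate controls were vehicle for no effect and reference inhibitor for full effect; nearly all actives have a fitted effect of over 55% in size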
# Target sequence (P08659 whole entry, looked up): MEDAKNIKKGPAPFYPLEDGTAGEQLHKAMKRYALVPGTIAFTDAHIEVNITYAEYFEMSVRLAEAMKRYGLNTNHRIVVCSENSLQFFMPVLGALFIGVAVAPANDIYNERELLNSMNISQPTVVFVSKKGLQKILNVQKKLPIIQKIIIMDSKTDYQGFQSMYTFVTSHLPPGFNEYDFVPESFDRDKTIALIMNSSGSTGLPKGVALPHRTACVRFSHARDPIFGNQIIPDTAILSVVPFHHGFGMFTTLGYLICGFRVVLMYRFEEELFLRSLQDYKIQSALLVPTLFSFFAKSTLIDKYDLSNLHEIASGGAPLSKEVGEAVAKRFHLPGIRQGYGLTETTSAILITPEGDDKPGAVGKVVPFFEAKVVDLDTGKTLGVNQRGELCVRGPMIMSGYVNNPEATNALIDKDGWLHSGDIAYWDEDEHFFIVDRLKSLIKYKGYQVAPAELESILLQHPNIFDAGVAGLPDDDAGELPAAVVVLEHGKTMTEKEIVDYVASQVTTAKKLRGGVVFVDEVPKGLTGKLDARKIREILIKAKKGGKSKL
#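 Biochemical qHTS of compounds, final roughly 60 µM downward over six points, against 10 nM purified firefly luciferase using Km concentrations of substrates (10 uM D-luciferin, 10 uM ATP) in Tris acetate pH 7.5 buffer; luminescence output.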
# SMN2 splice enh: increases expression of the SMN2 splice variant. 2.8% of 210,000 active. AID 1458. HEK293 SMN2-luciferase splicing reporter, luminescence, 30-36 h. Potency, µM (highest dose often 46.1 µM), for inactives: top-dose activity change, positive = activation, usual class: activators; further: % of control where 0% means no effect; nearly all actives have a fitted effect of over 55% in size
#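 HEK293 cells carry an SMN2 minigene-luciferase reporter in which exon 7 inclusion puts luciferase in frame. Cells were seeded at 2000 cells/well, attached for 10-12 hours, then exposed to compounds for 30-36 hours at 37C before ONE-Glo luminescence.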
# ELG1 genotox: inducers of genotoxicity in HEK293T ELG1-luciferase cells. HEK293T ELG1-luciferase reporter, luminescence, 16 h. Potency, µM (highest dose often 46 µM), for inactives: top-dose activity change, positive = activation, usual class: activators. 1.3% of 330,000 active; further: % of control where 0% means no effect; nearly all actives have a fitted effect of over 60% in size
#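 Step 1: seed 2,000 HEK293T ELG1-luciferase cells per well. Step 2: add compound or DMSO, incubate 16 hr at 37 °C. Step 3: ONE-Glo, 30 min at room temperature, read luminescence.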
# NPC1 prom act: activators of NPC1 promoter. Huh7 NPC1 promoter luciferase reporter, 24 h. Potency, µM (highest dose often 9.22 µM), for the others: at the highest dose activation, hits mostly activators. 2.4% of 320,000 active; further: % of control where 0% means no effect; nearly all actives have a fitted effect of over 60% in size
#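 Luminescence read-out of NPC1 promoter-driven luciferase in stably transfected Huh7 cells; compounds delivered in DMSO and left 24 h at 37C, 5% CO2, qHTS titration format.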
# Rab9 prom act: activators of Rab9 promoter | Huh7 Rab9 promoter-luciferase reporter, luminescence, 24 h | Potency, µM (top dose mostly 9.22 µM), without a hit: at the highest dose activation, negative = inhibition, usual class: activators | 2.8% of 320,000 active; further: % of control where 0% means no effect; nearly all actives have a fitted effect of over 60% in size
#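 Using Huh7 cells stably transfected with Rab9 promoter–luciferase, compounds were incubated 24 h at 37 °C, 5% CO2; luciferase luminescence was read 10 min after reagent addition.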
# Starred values were filed as active, the others as inactive; ? = inconclusive; / = not tested or not shown; [ ] = remark or other dose. The call rests on the fitted dose curve; in most records, active means well fitted curve in the direction sought with a large enough effect; inconclusive means small, poorly fitted or top-dose-only effect, or another doubt; inactive means no such curve, though single readings can be large; an effect the other way counts as inactive or inconclusive. Potency means the concentration at half of the fitted maximal effect.
SMILES,FLuc modulator,SMN2 splice enh,ELG1 genotox,NPC1 prom act,Rab9 prom act
COc1ccc(C(C)=O)cc1COC(=O)c1cnc(C)cn1,-2%,2.2µM*,2%,-4%,-3%
CC(C)(C)c1ccc(NC(=O)CSc2n[nH]c(=O)n2-c2cccnc2)cc1,-9%,/,1%,4%,-2%
O=C(NC1CCCCCC1)C(=S)NCCc1ccccc1,?,23%,8%,10%,26%
N=c1c(S(=O)(=O)c2ccc(Cl)cc2)cc2c(=O)n3ccccc3nc2n1CC1CCCO1 (centres undefined),2%,/,6%,21%,13%
Fc1ccc(C2=CSC3=NCCN23)cc1,-13%,-1%,1%,0%,-2%
O=C(CN1CCN(c2nc(-c3ccccc3)cs2)CC1)NNC(=O)c1ccc(Br)cc1,-1%,-34%,-10%,-1%,-4%
Clc1cccc(-n2ncc3c(Nc4ccc5c(c4)OCCO5)ncnc32)c1,13µM*,/,/,/,/
COc1ccccc1N=c1oc2cc(O)ccc2cc1C(N)=O,13µM*,-5%,0%,6%,2%
Cc1nnc(SCCC(=O)Nc2nc(-c3ccccc3)ns2)s1,-13%,-18%,/,/,/
Cc1[nH]c(=O)[nH]c(=O)c1S(=O)(=O)N1CCCC(C(=O)NCc2ccc3c(c2)OCO3)C1 (centres undefined),1%,-8%,-8%,-4%,-5%
COc1ccccc1N=Nc1c(C)[nH]n(-c2ccccc2)c1=O,11µM*,/,-3%,?,?
COC(=O)[C@@H](C)NC(=O)c1ccc2oc(CCc3ccccc3)nc2c1,21µM*,/,?,4µM*,2.5µM*
O=C(CN1CCOc2ccccc21)N1CCCC1,?,-6%,1%,-1%,1%
COc1ccccc1/C=C/C=N/n1c(-c2ccc(F)cc2)n[nH]c1=S,?,/,0%,3%,2%
Cc1cc(NC(=O)c2cccnc2Cl)ccc1NC(=O)c1cc2ccccc2o1,-6%,/,-21%,-4%,-5%
COc1ccc(/C=N/NC(=O)c2nnn(-c3nonc3N)c2-c2cccs2)cc1OC,19µM*,/,-11%,0%,11%
O=C(Nc1cccc2ncccc12)c1ccco1,-1%,/,-30%,5%,-8%
COc1ccc(-c2csc(N(C)C(=O)c3cccs3)n2)cc1,6µM*,/,15%,?,2.5µM*
COc1ccc(O)c(/C=N/Nc2nc3ccccc3[nH]2)c1,6.7µM*,?,?,5%,?
CCOc1ccc(NC(=O)Nc2cccn(Cc3ccccc3)c2=O)cc1,9.5µM*,-20%,-1%,3%,0%
Cc1ccc(S(=O)(=O)N2CCOCC2)cc1NC(=O)COC(=O)c1cncc(Br)c1,/,/,-1%,/,/
c1ccc(Oc2cnc3ccccc3n2)cc1,-18%,-27%,1%,-1%,-9%
CCOc1ccc(N=C(NN)c2ccc3ccccc3n2)cc1,11µM*,15%,?,29%,?
O=C(CSc1nc2ccccc2[nH]1)Nc1ccc2[nH]c(=O)[nH]c2c1,-13%,/,2%,2%,1%
CCC(=O)NC(=S)Nc1ccc(NC(=S)NC(=O)c2ccc(C)cc2)cc1,1%,-2%,?,-7%,-4%
SMILES,FLuc modulator,SMN2 splice enh,ELG1 genotox,NPC1 prom act,Rab9 prom act
CCOC(=O)C(=O)N/N=C/c1ccc(F)cc1,13µM*,/,-8%,3%,-3%
CCOC(=O)CSc1nnc(NC(=O)c2ccco2)s1,-13%,/,0%,2%,-1%
O=C(NC1CCCCCC1)c1ccc(N2CCCC2=O)cc1,13µM*,13µM*,9.2µM*,4µM*,3.2µM*
COc1ccc(NCc2ccc3c(c2)OCO3)cc1Cl,?,12%,7%,17%,21%
CCOc1ccc(CNC(=O)CCS(=O)(=O)c2cc3c(cc2Cl)NC(=O)CO3)cc1OC,-1%,/,/,/,/
Nc1ccc(C(=O)N/N=C/c2cn(Cc3cccc(F)c3)c3ccccc23)cc1,24µM*,/,1%,0%,1%
CCOc1ccc(CCNC(=O)Cn2nnc(-c3ccc(OC)c(OC)c3)n2)cc1OCC,-7%,-3%,/,/,/
O=C(c1ccccc1)c1ccc2nc(-c3ccc(NC(=O)c4ccccc4F)cc3)[nH]c2c1,-20%,-18%,?,3%,15%
COC(=O)c1ccc(COc2cc(O)c3c(c2)OC(C)(C)CC3=O)cc1,15µM*,-50%,0%,20%,?
CCOC(=O)N1CCN(C(=O)C(C)c2ccc([N+](=O)[O-])cc2)CC1 (centres undefined),-1%,/,-5%,-1%,-2%
Cc1occc1-c1nnc(SCC(=O)Nc2ccccn2)o1,-3%,10µM*,?,?,?
CCc1nc(SCC(=O)O)c(C#N)c2c1CCCC2,-19%,/,2%,-5%,-4%
COc1ccc(C(=O)NNC(=S)NC(=O)/C=C/c2cccs2)cc1,2.7µM*,/,21µM*,3.5µM*,3.5µM*
COc1ccc(OCc2cc(-c3ccc(Cl)cc3)no2)cc1,-14%,1%,3%,-1%,-5%
c1coc(CNc2nc3ccccc3s2)c1,7.6µM*,/,?,1.6µM*,?
COCCN(CCOC)S(=O)(=O)c1ccc(C(=O)Nc2sc3c(c2C(N)=O)CCCC3)cc1,-1%,-2%,/,/,/
Cc1ccc(-n2c(C)cc(C(=O)COC(=O)c3ccc[nH]c3=O)c2C)cc1,2.7µM*,2.5µM*,?,0.32µM*,0.4µM*
C(/C=C/c1ccccc1)=N/N1CCN(c2ccccc2)CC1,-14%,?,?,?,?
O=C(NC1CCCCC1)C(=S)NCc1ccccc1,21µM*,?,17%,?,?
CC(C)COC(=O)N1CCCC1C(=O)O (centres undefined),1%,11%,4%,7%,3.2µM*
COc1ccc(-c2cc(C(=O)Nc3ccc(O)cc3)c3ccccc3n2)cc1OC,5.4µM*,/,0%,11%,29%
Cc1ccc(-c2cc(C(=O)N3CC(C)OC(C)C3)c3ccccc3n2)o1 (centres undefined),11µM*,/,9%,-1%,-1%
COc1ccc(OC)c(-c2cc(C(=O)N3CCCc4ccccc43)no2)c1,2%,-7%,-7%,-4%,10%
Cc1cccc2c3nc4ccccc4nc3n(C)c12,2.4µM*,/,5%,1.4µM*,4.5µM*
COc1ccc(OC)c(N=C(C)C2=C(O)COC2=O)c1,4%,11µM*,8%,-23%,-8%
CCCCN1C2CCCC1CC(NC(=O)c1cccc(OC)c1)C2 (centres undefined),-1%,/,0%,1%,3%
